Results as given in PubChem BioAssay (NCI).
Compounds without any hit were thinned out: in the full panel of roughly 83,000, 20% have a hit.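 Percent growth is the endpoint: 0 to 100 indicates growth inhibition (40 means 60% inhibition), 0 means no net growth, and negative values indicate cell death.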 Activity calls are given as the source filed them. Rule for the calls: active = growth percent below 10; inactive = the rest.

Tests used:
Assay in all cases: NCI-60 one-dose screen, 48 h (100 = growth as untreated, 0 = no growth, -100 = all killed)
Conditions in all cases: 10 µM unless noted
SK-MEL-2 melanoma = test system: SK-MEL-2 melanoma
SN12C renal = test system: SN12C renal
UO-31 renal = test system: UO-31 renal
TK-10 renal = test system: TK-10 renal
ACHN renal = test system: ACHN renal
CAKI-1 renal = test system: CAKI-1 renal
A498 renal = test system: A498 renal
MOLT-4 leukemia = test system: MOLT-4 leukemia
SR leukemia = test system: SR leukemia
RPMI-8226 leukemia = test system: RPMI-8226 leukemia
OVCAR-8 ovarian = test system: OVCAR-8 ovarian
OVCAR-5 ovarian = test system: OVCAR-5 ovarian
OVCAR-4 ovarian = test system: OVCAR-4 ovarian
SK-OV-3 ovarian = test system: SK-OV-3 ovarian
IGROV1 ovarian = test system: IGROV1 ovarian
OVCAR-3 ovarian = test system: OVCAR-3 ovarian
HS 578T breast = test system: HS 578T breast
NCI/ADR-RES ovarian = test system: NCI/ADR-RES ovarian
CCRF-CEM leukemia = test system: CCRF-CEM leukemia
EKVX NSCLC = test system: EKVX NSCLC

Measured: growth

Cc1occc1-c1n[nH]c(=S)n1N1C(=O)CSC1=S
inactive: SK-MEL-2 melanoma 107% | SN12C renal 99.2% | UO-31 renal 77.6% | TK-10 renal 99% | ACHN renal 102% | CAKI-1 renal 85.4% | A498 renal 101% | MOLT-4 leukemia 99.7% | SR leukemia 102% | RPMI-8226 leukemia 93.8% | OVCAR-8 ovarian 101% | OVCAR-5 ovarian 99.6% | OVCAR-4 ovarian 107% | SK-OV-3 ovarian 106% | IGROV1 ovarian 102% | OVCAR-3 ovarian 103% | HS 578T breast 101% | NCI/ADR-RES ovarian 101%

CS(=O)c1cccc(-c2ccc3nc(N)n(-c4ccc(C(F)(F)F)cc4)c(=O)c3c2)c1 (configuration not stated)
inactive: SK-MEL-2 melanoma 98.2% | SN12C renal 96.3% | UO-31 renal 75.8% | TK-10 renal 94.7% | ACHN renal 105% | CAKI-1 renal 96.3% | A498 renal 107% | CCRF-CEM leukemia 99.7% | RPMI-8226 leukemia 97.4% | OVCAR-8 ovarian 96.3% | OVCAR-5 ovarian 100% | OVCAR-4 ovarian 100% | SK-OV-3 ovarian 102% | IGROV1 ovarian 102% | OVCAR-3 ovarian 101% | HS 578T breast 88.4% | NCI/ADR-RES ovarian 103%

COCCc1ccc(OCC(O)CNC(C)C)cc1 (configuration not stated)
inactive: SK-MEL-2 melanoma 108% | SN12C renal 109% | UO-31 renal 79.4% | TK-10 renal 110% | ACHN renal 108% | CAKI-1 renal 96.4% | A498 renal 103% | CCRF-CEM leukemia 96% | MOLT-4 leukemia 91.4% | RPMI-8226 leukemia 98.1% | OVCAR-8 ovarian 101% | OVCAR-5 ovarian 110% | OVCAR-4 ovarian 98.8% | SK-OV-3 ovarian 106% | IGROV1 ovarian 104% | OVCAR-3 ovarian 118% | HS 578T breast 101% | NCI/ADR-RES ovarian 105%

O=C1OC(c2nc3ccccc3s2)=C/C1=C\c1ccc(O)cc1
inactive: SK-MEL-2 melanoma 110% | SN12C renal 93.9% | UO-31 renal 75.8% | TK-10 renal 114% | CAKI-1 renal 85.4% | A498 renal 108% | MOLT-4 leukemia 102% | SR leukemia 100% | RPMI-8226 leukemia 114% | OVCAR-8 ovarian 106% | OVCAR-5 ovarian 85.5% | OVCAR-4 ovarian 100% | SK-OV-3 ovarian 103% | IGROV1 ovarian 95.1% | OVCAR-3 ovarian 110% | HS 578T breast 89.6% | NCI/ADR-RES ovarian 106%

Cc1ccc2nc3ccccc3c(NCc3ccccc3)c2c1
active: SR leukemia 4.1% | RPMI-8226 leukemia 6.82%
inactive: SK-MEL-2 melanoma 100% | SN12C renal 25.5% | UO-31 renal 18.3% | TK-10 renal 75.3% | CAKI-1 renal 35.5% | A498 renal 11.4% | CCRF-CEM leukemia 34.9% | OVCAR-8 ovarian 33.5% | OVCAR-5 ovarian 40.4% | OVCAR-4 ovarian 32.8% | SK-OV-3 ovarian 64.3% | IGROV1 ovarian 15.8% | OVCAR-3 ovarian 66% | HS 578T breast 69.8% | NCI/ADR-RES ovarian 29.8%

CC/C=C/C/C=C/C/C=C/C/C=C/C/C=C/C/C=C/CCC(=O)Nc1ccn([C@@H]2O[C@H](CO)[C@@H](O)C2(F)F)c(=O)n1
inactive: SK-MEL-2 melanoma 83.1% | TK-10 renal 67.9% | CAKI-1 renal 12.4% | A498 renal 16.6% | SR leukemia 18.5% | RPMI-8226 leukemia 28.1% | OVCAR-8 ovarian 10% | OVCAR-5 ovarian 50.1% | OVCAR-4 ovarian 73.8% | SK-OV-3 ovarian 22% | IGROV1 ovarian 57.5% | OVCAR-3 ovarian 53.4% | HS 578T breast 76.1% | NCI/ADR-RES ovarian 14.1%
active: SN12C renal -2.1% | UO-31 renal 3.26% | ACHN renal 6.15% | MOLT-4 leukemia 1.85%

COc1cccc(-c2nc3sccn3c2-c2ccnc(NCCNS(=O)(=O)c3cccc(Cl)c3)c2)c1
inactive: SK-MEL-2 melanoma 51.8% | EKVX NSCLC 45.8% | SN12C renal 36.3% | ACHN renal 30.5% | CAKI-1 renal 25.9% | A498 renal 44.1% | CCRF-CEM leukemia 24% | MOLT-4 leukemia 30.4% | OVCAR-8 ovarian 21.4% | OVCAR-5 ovarian 89.6% | OVCAR-4 ovarian 34% | SK-OV-3 ovarian 65.6% | IGROV1 ovarian 41.8% | OVCAR-3 ovarian 48.2% | HS 578T breast 38.6% | NCI/ADR-RES ovarian 22.7%
active: RPMI-8226 leukemia -4.85%

O=S(=O)(O)c1ccc(N/N=C/c2ccccc2Cl)cc1
inactive: SK-MEL-2 melanoma 102% | SN12C renal 106% | UO-31 renal 82.7% | TK-10 renal 104% | ACHN renal 99.6% | CAKI-1 renal 89.8% | A498 renal 100% | CCRF-CEM leukemia 95.4% | MOLT-4 leukemia 103% | RPMI-8226 leukemia 98.7% | OVCAR-8 ovarian 115% | OVCAR-4 ovarian 112% | SK-OV-3 ovarian 112% | IGROV1 ovarian 101% | OVCAR-3 ovarian 119% | HS 578T breast 111% | NCI/ADR-RES ovarian 110%

COc1ccc(-c2nc(SCC(=O)Nc3nc(-c4ccccc4)cs3)[nH]c(=O)c2C#N)cc1
inactive: SK-MEL-2 melanoma 90.5% | SN12C renal 108% | UO-31 renal 59% | TK-10 renal 117% | ACHN renal 104% | CAKI-1 renal 82.8% | A498 renal 80.4% | CCRF-CEM leukemia 97.2% | MOLT-4 leukemia 89.9% | RPMI-8226 leukemia 93% | OVCAR-8 ovarian 101% | OVCAR-5 ovarian 84.6% | SK-OV-3 ovarian 81.6% | IGROV1 ovarian 88.3% | OVCAR-3 ovarian 107% | HS 578T breast 78% | NCI/ADR-RES ovarian 95.5%

COc1c(CCC[P+](c2ccccc2)(c2ccccc2)c2ccccc2)cc2c(c1OC)OCO2
inactive: UO-31 renal 86.6% | ACHN renal 55.6% | CAKI-1 renal 31.9% | CCRF-CEM leukemia 29.7% | MOLT-4 leukemia 33.3% | OVCAR-5 ovarian 30.4% | SK-OV-3 ovarian 14.1% | IGROV1 ovarian 21.2% | HS 578T breast 11.7% | NCI/ADR-RES ovarian 103%
active: SK-MEL-2 melanoma -24.2% | SN12C renal 2.66% | TK-10 renal 2.13% | A498 renal -9.74% | RPMI-8226 leukemia 8.37% | OVCAR-8 ovarian 8.63% | OVCAR-4 ovarian 6.3% | OVCAR-3 ovarian 7.21%

CC(=O)c1ccc(NCC(=O)Nc2ccccn2)cc1
inactive: SK-MEL-2 melanoma 105% | SN12C renal 106% | UO-31 renal 86.4% | TK-10 renal 146% | ACHN renal 103% | CAKI-1 renal 87.9% | A498 renal 104% | MOLT-4 leukemia 100% | SR leukemia 108% | RPMI-8226 leukemia 113% | OVCAR-4 ovarian 98.9% | SK-OV-3 ovarian 97% | IGROV1 ovarian 94.8% | OVCAR-3 ovarian 117% | HS 578T breast 106% | NCI/ADR-RES ovarian 105%

COc1ccc(N=Nc2ccc(O)c(=O)cc2)cc1
inactive: SK-MEL-2 melanoma 19.7% | TK-10 renal 44.3% | CAKI-1 renal 11.1% | A498 renal 82.4% | CCRF-CEM leukemia 15.8% | OVCAR-5 ovarian 47.8% | OVCAR-4 ovarian 31.8% | SK-OV-3 ovarian 16.5% | IGROV1 ovarian 15.1% | OVCAR-3 ovarian 16.2% | HS 578T breast 30.7%
active: SN12C renal 6.7% | UO-31 renal 1.08% | ACHN renal 4.83% | MOLT-4 leukemia -18.4% | RPMI-8226 leukemia 9.86% | OVCAR-8 ovarian 9.87% | NCI/ADR-RES ovarian -29%

CC(C)(C)n1cc(-c2ccnc(NCCCNS(=O)(=O)c3ccccc3)c2)c(-c2ccccc2)n1
inactive: EKVX NSCLC 70.7% | SN12C renal 78.2% | UO-31 renal 59% | TK-10 renal 94.1% | ACHN renal 97.2% | CAKI-1 renal 80.9% | A498 renal 39.7% | CCRF-CEM leukemia 42.6% | SR leukemia 31.7% | RPMI-8226 leukemia 65.5% | OVCAR-8 ovarian 68.9% | OVCAR-5 ovarian 94% | OVCAR-4 ovarian 70.4% | SK-OV-3 ovarian 85.1% | IGROV1 ovarian 78.3% | OVCAR-3 ovarian 83.9% | HS 578T breast 96% | NCI/ADR-RES ovarian 74.6%

Cc1ccc(S(=O)(=O)Oc2cc(OS(=O)(=O)c3ccc(C)cc3)cc(OS(=O)(=O)c3ccc(C)cc3)c2)cc1
inactive: EKVX NSCLC 106% | SN12C renal 107% | UO-31 renal 71.8% | TK-10 renal 156% | ACHN renal 114% | CAKI-1 renal 84.2% | A498 renal 96.9% | CCRF-CEM leukemia 95.7% | MOLT-4 leukemia 82.2% | RPMI-8226 leukemia 88.6% | OVCAR-8 ovarian 107% | OVCAR-5 ovarian 105% | OVCAR-4 ovarian 93.2% | SK-OV-3 ovarian 101% | OVCAR-3 ovarian 96.3% | HS 578T breast 95.8% | NCI/ADR-RES ovarian 95.6%

Cc1nc2ccccc2n1CC1NC(=O)NC1=O (configuration not stated)
inactive: EKVX NSCLC 97.9% | SN12C renal 97.7% | UO-31 renal 94.7% | TK-10 renal 102% | ACHN renal 102% | CAKI-1 renal 96% | A498 renal 88.8% | CCRF-CEM leukemia 107% | MOLT-4 leukemia 96% | RPMI-8226 leukemia 106% | OVCAR-8 ovarian 96.4% | OVCAR-5 ovarian 99.3% | OVCAR-4 ovarian 102% | SK-OV-3 ovarian 95.9% | IGROV1 ovarian 104% | OVCAR-3 ovarian 105% | HS 578T breast 102% | NCI/ADR-RES ovarian 107%

CCSC1=NC2C(N(CC)C(=O)N2CC)N1/N=C/C=C/c1ccccc1[N+](=O)[O-] (configuration not stated)
active: A498 renal -5.18% | OVCAR-8 ovarian 8.6% | OVCAR-3 ovarian -2.75% | HS 578T breast 6.38% | NCI/ADR-RES ovarian 4.68%
inactive: EKVX NSCLC 46.5% | SN12C renal 19.8% | UO-31 renal 34.6% | TK-10 renal 70.6% | ACHN renal 25.1% | CAKI-1 renal 19.5% | MOLT-4 leukemia 15.1% | SR leukemia 15.1% | RPMI-8226 leukemia 17.3% | OVCAR-5 ovarian 22.8% | OVCAR-4 ovarian 42.6% | SK-OV-3 ovarian 28% | IGROV1 ovarian 15.3%

Cc1ccc(-c2c(-c3ccccc3)c(=O)oc3ccc(C)cc23)cc1
inactive: EKVX NSCLC 96.9% | SN12C renal 91.9% | UO-31 renal 79.9% | TK-10 renal 118% | ACHN renal 90.6% | CAKI-1 renal 81.1% | A498 renal 97.9% | MOLT-4 leukemia 76.3% | SR leukemia 71.1% | RPMI-8226 leukemia 87.7% | OVCAR-8 ovarian 93.9% | OVCAR-5 ovarian 113% | OVCAR-4 ovarian 98.5% | SK-OV-3 ovarian 101% | IGROV1 ovarian 145% | OVCAR-3 ovarian 117% | HS 578T breast 99.6% | NCI/ADR-RES ovarian 93.2%
